Test results taken from PubChem BioAssay (NCI).
This is part of a sample that, as a whole, favours compounds with a hit. Of some 83,000 tested, about 20% had one in any assay.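 Step 1: grow cells in 96-well plates. Step 2: add test compound at a single concentration. Step 3: incubate 48 h. Step 4: record percent growth.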 Values without a mark were called inactive. Calls of active or inactive are those of the source. Rule for the calls: active = growth percent below 10; inactive = the rest.

These compounds were tested on IGROV1 ovarian (assay: NCI-60 one-dose screen, 48 h (100 = growth as untreated, 0 = no growth, -100 = all killed)). Details: 10 µM.

Row | SMILES | growth
1 | CN1CCN(c2ccc(Nc3nc(NCCCNC(=O)c4ccc(F)cc4)c4sccc4n3)cc2)CC1 | 77.8%
2 | O=C(CS(=O)(=O)c1oc(-c2ccc(Cl)cc2)nc1S(=O)(=O)c1ccc(Cl)cc1)N1CCOCC1 | 73.5%
3 | COc1ccc(C(=O)NC(=S)N2CCN(c3ncnc4c3cnn4-c3ccccc3)CC2)cc1 | 66.4%
4 | COc1cccc(COc2ccc(/C=C3\Oc4cc(O)ccc4C3=O)cc2)c1 | 53.7%
5 | O=C(O)CCCCCCCCCCN1C(=O)/C(=C/c2cnc(-c3ccc(Cl)cc3)s2)SC1=S | 23.9%
6 | COc1cccc(C(N)=Nc2ccc(OCCCCCCn3cncn3)cc2)c1 | 31.4%
7 | CN(C)c1cccc2c(S(=O)(=O)Nc3cccc(-c4csc(NC(=O)CCCCCN5CCN(c6cc7c(cc6F)C(=O)N(C6CCC(=O)NC6=O)C7=O)CC5)n4)c3)cccc12 (configuration not stated) | 96.3%
8 | Cc1ccc(C(C)C)cc1NC(=O)c1ccccc1O | 54.3%
9 | NC(=Nc1ccc(OCCCCCCCCn2ccnn2)cc1)c1ccccc1 | 28.9%
10 | O=c1[nH][nH]c(Nc2ccccc2)c1N=Nc1ccc(F)cc1 | 80.3%
11 | COc1ccc2[nH]c(O)c(N=NC(=O)c3cc(-c4ccc(C)cc4)nc4ccccc34)c2c1 | 102%
12 | CN1C(=O)/C(=C/c2nccs2)SC1=S | 63.8%
13 | CNC(=O)c1cc(-c2ccc(NC(=O)Nc3ccc(C)cc3)cc2)nc2cccnc12 | 92.8%
14 | CC(=O)NNc1ccc2nnc(-c3ccc(Br)cc3)n2n1 | 105%
15 | O=c1oc2ccc(-c3ccc(F)cc3F)cc2c(=O)n1-c1ccc(F)c(Cl)c1 | 13%
16 | CCN1CCN(c2ccc(NC(=O)Nc3ccc(-c4cc(C(=O)NC(C)C)c5ncccc5n4)cc3)cc2C(F)(F)F)CC1 | -86% (active)
17 | COC(=O)C(Cc1ccc(O)c(O)c1)NC(=O)C(CSC/C=C(\C)CCCC(C)CCCC(C)CCCC(C)C)NC(C)=O (configuration not stated) | 17.4%
18 | CN1CCN(c2ccc(Nc3nc(NCCCNC(=O)c4ccc(Cl)cc4)c4sccc4n3)cc2)CC1 | 88.3%
19 | CCCCCCCCCCCCCCCCCCCC(=O)NCCc1c[nH]c2ccc(O)cc12 | 93.6%

Row | SMILES | growth
20 | CCCCCc1ccc(S(=O)(=O)N(C(C)=O)c2cc(-c3csc(N(C)C(C)=O)n3)ccc2N2CCN(C)CC2)cc1 | 68.2%
21 | COc1ccc2[nH]c(O)c(N=NC(=O)COc3ccc(NC(=O)Nc4ccc(Cl)cc4)cc3)c2c1 | 68.8%
22 | CCCCCCCCCCCCCCCCCCCC(=O)NCCc1c[nH]c2ccc(OC(=O)NOCCOCCOCCOCCOCCOCCOCCOCCOCCOCCOCCOCCOCCOCCOCCOCCOCCOCCOCCOCCOCCOCCOC)cc12 | 18.9%
23 | CC1(C)CC[C@]2(C(=O)N3CCOCC3)CC[C@]3(C)C(=CC[C@@H]4[C@@]5(C)CC[C@H](NCO)C(C)(C)[C@@H]5CC[C@]43C)[C@H]2C1 | -85.6% (active)
24 | Cc1ccc(-c2cc(C(=O)N=Nc3c(O)[nH]c4ccc(Br)cc34)c3ccccc3n2)cc1 | 52.9%
25 | CCC(C)S(=O)(=O)c1oc(-c2ccc(C)cc2)nc1S(=O)(=O)c1ccccc1 (configuration not stated) | -92.9% (active)
26 | CCCCCc1ccc(S(=O)(=O)Nc2cc(-c3csc(N(C)C(C)=O)n3)ccc2N2CCN(C)CC2)cc1 | 48%
27 | C/C(=C\CC/C=C(\C)CC/C=C(\C)CC[C@@H](O)C(C)(C)O)CC/C=C(\C)CC[C@@H](O)C(C)(C)O | 76.8%
28 | CC(C)C(=O)Nc1ccc(C(=O)NC(=S)Nc2ccc(C(=O)O)cc2)cc1 | 106%
29 | CN1CCN(c2ccc(Nc3nc(N4CCN(S(=O)(=O)c5ccc(F)cc5)CC4)c4sccc4n3)cc2)CC1 | -86.4% (active)
30 | O=C(Cn1cc(CSc2nnc3oc4ccccc4n23)nn1)Nc1ccc(Br)cc1 | 75%
31 | CC1(C)CC[C@]2(C(=O)NCCCNCCCCNCCCN)CC[C@]3(C)C(=CC[C@@H]4[C@@]5(C)Cc6c([nH]c7ccccc67)C(C)(C)[C@@H]5CC[C@]43C)[C@H]2C1 | 77.3%
32 | COc1ccc(CCN2C(=O)/C(=C/c3csc(C#N)n3)SC2=S)cc1 | 26.8%
33 | CC(=O)Nc1nc(-c2ccc(N3CCN(C)CC3)c(NS(=O)(=O)c3ccc(C(F)(F)F)cc3)c2)cs1 | 47.5%
34 | O=C(NO)c1ccc(Cn2ccc3c(Nc4ccccc4)ncnc32)cc1 | -30.8% (active)
35 | CC(=O)Nc1nc(-c2ccc(N3CCN(C)CC3)c(NS(=O)(=O)c3cccc4c(N(C)C)cccc34)c2)cs1 | 84.8%
36 | COC[C@@H](CC(C)C)N=C1NC(=O)/C(=C/c2ccc3ncsc3c2)N1 | 8.22% (active)
37 | O=C(NC(=S)N1CCN(c2ncnc3c2cnn3-c2ccccc2)CC1)c1ccc(Cl)cc1 | 70.9%
